IP6K1 inhibitor: Primary qHTS assay for small molecule inhibitors of Inositol hexaphosphate kinase 1 (IP6K1) | Inositol hexakisphosphate kinase 1 (Homo sapiens), Q92551 | activity change, % (series mostly up to about 58 µM) | 140,000 compounds, 0.81% hits | AID 1645851, 2021 | IP6K1 kinase, ADP-Glo luminescence, 2 h; active compounds read low; in the data active = activity change below about -25%
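ADP-Glo luminescence measures ADP made by human IP6K1 during a 2 h RT reaction with ATP/IP6 (mix at 1.3 mM/130 uM); top library doses 57.5 and 19.1 uM final.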
KDM5B inh: Primary screen for KDM5B Histone Demethylases FDH-coupled qHTS; KDM5B demethylase, FDH-coupled NADH fluorescence (FDH is formaldehyde dehydrogenase); Potency, µM (highest dose often 57.7 µM), hits mostly inhibitors; 220,000 compounds, 2.6% hits; AID 1347165, 2019; Lysine-specific demethylase 5B (Homo sapiens), Q9UGL1; active = well fitted inhibition curve with a large enough effect; inconclusive = small, poorly fitted or top-dose-only effect; inactive = no such curve, though single readings can be large or run the other way; note: nearly all actives have a fitted effect of over 70% in size
Target sequence (Q9UGL1 whole entry, looked up): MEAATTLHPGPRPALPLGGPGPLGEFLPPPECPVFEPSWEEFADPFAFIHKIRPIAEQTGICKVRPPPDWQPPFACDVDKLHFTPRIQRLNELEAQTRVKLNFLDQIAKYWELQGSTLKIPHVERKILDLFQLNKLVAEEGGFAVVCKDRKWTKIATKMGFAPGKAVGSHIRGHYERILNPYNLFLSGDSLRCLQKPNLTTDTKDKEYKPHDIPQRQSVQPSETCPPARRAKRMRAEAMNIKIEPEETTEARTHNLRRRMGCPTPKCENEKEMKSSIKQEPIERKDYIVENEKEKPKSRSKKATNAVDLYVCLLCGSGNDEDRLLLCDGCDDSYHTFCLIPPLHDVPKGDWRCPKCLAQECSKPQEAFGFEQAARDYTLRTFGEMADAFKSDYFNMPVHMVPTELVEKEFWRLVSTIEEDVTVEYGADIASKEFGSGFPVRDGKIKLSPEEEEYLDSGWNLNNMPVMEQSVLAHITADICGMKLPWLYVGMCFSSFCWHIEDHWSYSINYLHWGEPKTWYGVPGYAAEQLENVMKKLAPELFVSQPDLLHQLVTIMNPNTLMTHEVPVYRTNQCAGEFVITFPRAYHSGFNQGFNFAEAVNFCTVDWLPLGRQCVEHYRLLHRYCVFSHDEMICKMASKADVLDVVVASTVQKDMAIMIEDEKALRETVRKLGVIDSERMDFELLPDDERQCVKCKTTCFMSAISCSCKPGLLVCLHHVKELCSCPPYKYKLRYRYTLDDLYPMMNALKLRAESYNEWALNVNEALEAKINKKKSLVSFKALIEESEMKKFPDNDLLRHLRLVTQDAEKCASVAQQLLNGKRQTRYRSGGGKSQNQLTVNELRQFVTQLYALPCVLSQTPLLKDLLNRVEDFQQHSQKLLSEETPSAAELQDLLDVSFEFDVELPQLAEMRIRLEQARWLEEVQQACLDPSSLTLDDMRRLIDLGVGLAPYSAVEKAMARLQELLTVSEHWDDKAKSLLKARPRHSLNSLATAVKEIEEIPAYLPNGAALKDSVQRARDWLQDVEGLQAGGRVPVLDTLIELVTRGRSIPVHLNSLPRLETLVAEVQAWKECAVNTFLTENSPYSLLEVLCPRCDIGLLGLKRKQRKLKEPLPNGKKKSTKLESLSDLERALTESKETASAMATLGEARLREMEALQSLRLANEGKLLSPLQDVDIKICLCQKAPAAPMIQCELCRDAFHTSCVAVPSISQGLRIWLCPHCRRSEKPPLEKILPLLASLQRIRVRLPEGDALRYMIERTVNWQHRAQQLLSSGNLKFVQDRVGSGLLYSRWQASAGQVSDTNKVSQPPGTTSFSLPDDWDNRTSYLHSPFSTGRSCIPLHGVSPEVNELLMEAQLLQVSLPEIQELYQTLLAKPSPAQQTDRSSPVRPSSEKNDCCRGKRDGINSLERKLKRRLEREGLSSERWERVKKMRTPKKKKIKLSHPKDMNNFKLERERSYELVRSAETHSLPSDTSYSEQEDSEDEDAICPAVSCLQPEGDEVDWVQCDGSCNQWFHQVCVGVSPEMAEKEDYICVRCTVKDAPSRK
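Inhibition is measured as reduced NADH fluorescence generation from FDH coupling to formaldehyde release. Truncated KDM5BΔAP at 200 nM final acts on H3K4me3 peptide (12.5 µM in substrate mix) in pH 7.5 HEPES buffer with Tween-20, 30 min, room temperature.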
Hits are given with their value; 0 = inactive; ? = inconclusive; - = no result given. In the library only some 2.8% were active in any assay of this set; here they are far more common.

SMILES	IP6K1 inhibitor	KDM5B inh
Cn1ccc(NC(=O)c2ccc(-c3ncc4cnc(-c5ccccc5)cn34)cc2)n1	0	7.9µM
C[C@]1(O)CCN(Cc2ccc(-c3ccccc3C#N)o2)C[C@@H]1O	0	25µM
CCCNC(=O)CC(c1ccccc1OC)c1c[nH]c2c(CC)cccc12 (stereo not drawn)	0	32µM
COc1ccc2cc(C(=O)N3CCC(C(=O)N4CCCC4)CC3)[nH]c2c1	-	0
COc1cc(-c2nccc3c(=O)cc(N(C)c4ccccc4)oc23)ccn1	0	0
CCCCCCc1cc(C=O)c(O)cc1O	-	0
COc1ccc(-c2cc3c(=O)n(CCNC(=O)c4c(F)cccc4Cl)ccn3n2)cc1	0	22µM
COc1ccccc1C(=O)NCCNC(=O)c1cccc(-c2ccsc2)c1	0	-
COc1ccc(-c2ccnc3nc(Cc4ccc(F)cc4)nn23)c(F)c1	0	25µM
CCCCCn1nc(C(=O)Nc2nc3ccccc3s2)c2ccccc2c1=O	-	0
Cc1ncccc1C(=O)N[C@@H]1CN(c2ncccn2)C[C@H]1CO	0	20µM
Cc1cc2oc(=O)cc(CN3CCN(C(=O)c4ccco4)CC3)c2cc1C(C)C	-	0
COc1ccc(CCNC(=O)c2cc3n(n2)CC(c2ccc(Cl)cc2)OC3)cc1OC (stereo not drawn)	0	?
O=C(CCC(=O)c1ccc(F)cc1)OCC(=O)c1ccc([N+](=O)[O-])cc1	-	0
CC(=O)NCCC(=O)N1Cc2ccccc2CC2(CCN(Cc3cccnc3)CC2)C1	0	0
CCOC(=O)C(NC(=O)/C=C/c1ccc(OC(C)C)c(OC)c1)C(=O)OCC	-	0
CCOc1ccc(CC(=O)NC2CCN(c3cc(-c4cccs4)[nH]n3)C2)cc1 (stereo not drawn)	0	?
Cc1cc(NC(=O)COC(=O)C2(c3ccccc3)CCCC2)no1	-	0
O=C(Nc1ccccc1Cl)C1CCCN(Cc2cccc(-c3ccc(F)cc3F)c2)C1 (stereo not drawn)	0	-
COc1ccc2c(c1)CN(Cc1ccccc1)C(=O)CCN2CC(O)Cc1ccccc1 (stereo not drawn)	0	-
CCc1cnc(C)nc1N1CCC2(CC1)CC(c1ccccc1)C(=O)N2C (stereo not drawn)	0	0
S=C(NCCc1ccc(Cl)cc1)Nc1ccc(Nc2ccccc2)cc1	-	0
O=C(O)CCC(=O)N[C@H]1CCN2C(=O)c3cc(-c4ccc(Cl)cc4)ccc3NC(=O)[C@H]12	0	31.6µM
CC(Sc1ccc(C#N)cc1)C(=O)NC1CCCC1 (stereo not drawn)	-	0
Cc1ccc(-c2cnc(SCC(=O)Nc3cccc(Cl)c3)o2)cc1C	-	0
SMILES	IP6K1 inhibitor	KDM5B inh
COc1cccc(-c2nc(-c3c(C)noc3C)cc3[nH]c(C)cc23)c1OC	0	0
Cc1cn2nc(C(=O)NCc3ccc(F)cc3F)cc2c(N(C)Cc2ccccc2)n1	0	0
CN(C)c1ccc(-c2nnnn2[C@H]2CO[C@H]3[C@@H]2OC[C@H]3OC(=O)Nc2ccc(Oc3ccccc3)cc2)cc1	0	13µM
O=C(NCCCN1CCCC1)c1ccc(-c2ccc(N3CCCCC3)nc2)cc1	0	22µM
CCN(Cc1ccncc1)C(=O)c1cc(-c2cnc(C)nc2)nc2c(C)cccc12	0	?
CCOC(=O)c1nn(Cc2ccc(OC)cc2)c2c1CN(C(=O)c1cn3ccccc3n1)CC2	0	0
CCOc1ccccc1CN(CCc1ccc2c(c1)OCO2)Cc1cccc(OC)c1OC	0	?
Cn1cc(CC(=O)NC(C(N)=O)c2ccccc2)c2ccccc21 (stereo not drawn)	-	0
COc1ccc(OC2CCN(C(C)=O)CC2)c(C(=O)NCCc2c(C)n[nH]c2C)c1	0	28.2µM
CN(Cc1cccc(Cl)c1Cl)C(=O)c1ccccc1NS(C)(=O)=O	-	0
Cc1ccc(S(=O)(=O)c2[nH]c(-c3ccccc3)nc2SCC(N)=O)cc1	0	0
COc1ccc(-c2ccnc(-c3nnc(C)n3C3CCCCC3)c2)cc1OC	0	35µM
Cn1c(CCC(=O)N2CCOCC2)nc2cc(S(=O)(=O)N3CCCC3)ccc21	0	0
COc1cc(F)ccc1-c1cc(C(=O)NCc2cnn(C)c2)c2c(c1)N(C)CCO2	0	40µM
Cc1cn2c3c(=O)[nH]c(=O)n(C)c3nc2n1CCCN1CCN(c2ccccc2)CC1	-	0
CC1(C)C2CCC1(C(=O)Nc1ccccc1)C(=O)C2 (stereo not drawn)	-	0
COc1ccc2c(c1)OCC(CNC(=O)c1ccc(C(C)C)n(C)c1=O)C2 (stereo not drawn)	0	?
COc1ccc(-c2cc(C(=O)NC3CC3)c3c(C4CCCN4)noc3n2)cc1 (stereo not drawn)	0	79.4µM
CCOCCCNC(=O)N1CCC(Cc2nc(-c3ccncc3)n[nH]2)CC1	0	32µM
O=C(c1nnn2cc(-c3ccc(F)cc3)[nH]c(=O)c12)N1CCOCC1	0	31.6µM
CC(C)CN1CCC(NC(=S)NCc2ccc(F)cc2)CC1	-	0
O=C(Cn1cccc1-c1nc(-c2ccccc2)no1)N1CCc2ccccc21	0	0
O=C(NC1CCN(c2cc(-c3cccs3)[nH]n2)C1)c1ccc(F)cc1Cl (stereo not drawn)	0	16µM
COc1ccc(NC(=O)c2ccc3c(c2)NC(C)(COCC2CC2)CO3)cn1 (stereo not drawn)	0	?
COc1ccc(CN2CC[C@H](c3nc4c(C(N)=O)cccc4[nH]3)C2)cc1	0	?
SMILES	IP6K1 inhibitor	KDM5B inh
C#CCN[C@H]1C[C@@H]2c3[nH]c4ccccc4c3C[C@@H](C(=O)OC)N2[C@H](c2ccc(F)cc2)C1	0	40µM
O=C(CCn1ccc2ccccc21)NC12CC3CC(CC(C3)C1)C2	-	0
O=C(c1ccccc1C(F)(F)F)N1CCc2c(nc3cc[nH]n3c2=O)C1	0	25µM
N#Cc1ccc2nc([C@H]3CCN(Cc4ccccc4)C3)[nH]c2c1	0	?
CN1CCN(c2cc(=O)c3ccnc(-c4cccc(F)c4)c3o2)CC1	0	35µM
COc1ccccc1N1CC(c2nc3ccc(C)cc3[nH]2)CC1=O (stereo not drawn)	-	0
O=C(c1cccc(Br)c1)C(Cl)C(=O)c1cccc(Br)c1	-	0
c1ccc(Oc2cc3c(cn2)NCCN(CC2CCOCC2)C3)cc1	0	?
COc1cccc(-c2ccc(C(=O)NCCNC(=O)c3ccc(C(F)(F)F)cc3)cc2)c1	0	-
CC(C)c1ccc(CNC(=O)c2cc3n(n2)CC(c2ccc4c(c2)OCO4)OC3)cc1 (stereo not drawn)	0	?
O=C(c1ccc2cc[nH]c2c1)N1CCCC(c2nn[nH]n2)C1 (stereo not drawn)	0	22.4µM
Cc1ccc2c(CC(=O)OCC(=O)c3ccc4c(c3)OCO4)coc2c1	-	0
O=C(NCc1ccccc1)c1ccc(N2CC3CC(C2)[C@H]2CCCC(=O)N2C3)nc1 (stereo partly drawn)	0	?
CCOc1ccc(-c2cc3c(=O)n(CCNC(=O)c4cccc(C#N)c4)ccn3n2)cc1	0	?
COCCNc1ncccc1-c1noc([C@@H]2CCCN2C2CCN(C)CC2)n1	0	32µM
Cc1ccc(CN2CCCCCNC(=O)CC2c2ccccc2)o1 (stereo not drawn)	0	28.2µM
COCCNc1ncc(-c2cccc(OC)c2)c2c1OCC2	0	35µM
Cc1c(-c2ccccc2)[nH]c2c(CNC(=O)C3=NN(C)C(=O)CC3)cc(Cl)cc12	0	0
CC1(C(=O)NC2CCC2)CN(Cc2ccccc2)Cc2ccc(N3CCOCC3)nc21 (stereo not drawn)	0	35µM
